Reference: PubChem BioAssay (Tox21)
Inconclusive results are not listed. Values without a mark were called inactive. Calls of active or inactive are those of the source. Calls come from the whole dose curve; as a rule, active = well fitted cell-killing curve with a large enough effect in the repeat runs; inconclusive = weak or mixed curves; inactive = no such curve, though single readings can be large or run the other way. Residues, ends and D or L forms follow the SMILES beside them.

test: qHTS assay to identify small molecule antagonists of the androgen receptor (AR) signaling pathway - cell viability counter screen (AID 743033; note: nearly all actives have a fitted effect of over 45% in size); details: AR-bla HEK293 viability, CellTiter-Glo luminescence, 16 h; series mostly up to 58.5 µM; activity change, negative = cytotoxicity: at the top concentration
Excerpt: National Center for Advancing Translational Sciences [NCATS]
NIH Chemical Genomics Center [NCGC]
U.S. Environmental Protection Agency [EPA]
National Institutes of Environmental Health Sciences [NIEHS]
National Toxicology Program [NTP]
U.S. Food and Drug Administration [FDA]
Androgen receptor (AR), a nuclear hormone receptor, plays a critical role in AR-dependent prostate cancer and other androgen related diseases. Endocrine disrupting chemicals (EDCs) and their interactions with steroid hormone receptors like AR may cause disruption of normal endocrine function as well as interfere with metabolic homeostasis, reproduction, developmental and behavioral functions. To identify the compounds that inhibit AR signaling, GeneBLAzer AR-UAS-bla-GripTite cell line (Invitrogen, Carlsbad, CA, USA) containing a beta-lactamase reporter gene under control of an Upstream Activator Sequence (UAS) stably integrated into HEK293 cells was used to screen the Tox21 10K compound library. The cytotoxicity of the Tox21 compound library against the AR-bla cell line was tested in parallel by measuring the cell viability using CellTiter-Glo assay in the same wells.
Tox21 Assay Protocol Summary:
AR-bla cells were dispensed at 2,000 cells/5 uL of assay medium per well into black wall/clear-bottom 1536-well plates using a Multidrop Combi (ThermoFisher Scientific, Waltham, MA) dispenser. After the assay plates were incubated at a 37C and 5% CO2 for 4 hr, 23 nL of compounds dissolved in DMSO, positive controls or DMSO only was transferred to the assay plate by a Pintool station (Kalypsys, San Diego, CA), followed by addition of 1 uL of agonist (R1881) in culture medium using a Bioraptr Flying Reagent Dispenser (FRD) workstation (Beckman Coulter, Indianapolis, IN, USA). The plates were incubated at a 37C and 5% CO2 for 16 h. After 1 uL of LiveBLAzerTM B/G FRET substrate was added using a Bioraptr FRD, the plates were incubated at room temperature for 2 h and fluorescence intensity was measured by an Envision plate reader (PerkinElmer, Shelton, CT). For cell viability readout that measures cytotoxicity, 4 ul/well of CellTiter-Glo reagent was added into the assay plates using a Bioraptr FRD. After 30 min incubation at room temperature, the luminescence intensity in the plates was measured using a ViewLux (PerkinElmer) plate reader.
% is set by controls: 0 for no effect and ±100 for the full control effect; potency is the fitted concentration of half-maximal effect.

| SMILES | activity change, negative = cytotoxicity | Potency |
| --- | --- | --- |
| O=C1CCC(c2ccc(-n3ccnc3)cc2)=NN1 | 2.95% | – |
| CN[C@H](CC(C)C)C(=O)N[C@H]1C(=O)N[C@@H](CC(N)=O)C(=O)N[C@H]2C(=O)N[C@H]3C(=O)N[C@H](C(=O)N[C@@H](C(=O)O)c4cc(O)cc(O)c4-c4cc3ccc4O)[C@H](O)c3ccc(c(Cl)c3)Oc3cc2cc(c3O[C@@H]2O[C@H](CO)[C@@H](O)[C@H](O)[C@H]2O[C@H]2C[C@](C)(N)C(O)[C@H](C)O2)Oc2ccc(cc2Cl)[C@H]1O (stereo not given in full) | – | inactive |
| O=C(O)COc1ccccc1/C=N/NC(=O)c1ccncc1 | -11.1% | – |
| FC(F)(F)C(F)(F)C(F)(F)C(F)(F)C(F)(F)F | 4.36% | – |
| CO[C@H]1C[C@H](O[C@H]2[C@H](C)[C@@H](O[C@@H]3O[C@H](C)C[C@H](N(C)C)[C@H]3O)[C@@H](C)C[C@]3(CO3)C(=O)[C@H](C)[C@@H](O)[C@@H](C)[C@@H](C)OC(=O)[C@@H]2C)O[C@@H](C)[C@@H]1O | -17.6% [at 27 µM] | – |
| CC(C)=CCC/C(C)=C/CC/C(C)=C/CC/C(C)=C/CC1=C(C)C(=O)c2ccccc2C1=O | – | inactive |
| c1ccc(-c2ccc(C(c3ccccc3)n3ccnc3)cc2)cc1 (stereo not given) | -16.4% | – |
| O=C1CC[C@@H](C(=O)N[C@H]2C[C@@H]2c2ccccc2)N1 | 0.0821% | – |
| CCOC(=O)[C@H](CCc1ccccc1)N[C@@H](C)C(=O)N1[C@H](C(=O)O)C[C@H]2CCCC[C@@H]21 | 3.42% | – |
| O=C(O)c1cc2cc(Cc3cccnc3)ccc2o1 | 4.32% | – |
| Nc1cc(Cl)c(NC2=NCCN2)c(Cl)c1 | 1.51% | – |
| NC(=O)C1c2ccccc2CCc2ccccc21 | -6.49% | – |
| CO/N=C(\C(=O)N[C@@H]1C(=O)N2C(C(=O)O)=C(CSc3nc(C)c(CC(=O)O)s3)CS[C@H]12)c1csc(N)n1 | 4.29% | – |
| C[C@@H]1C[C@H]2[C@@H]3C[C@H](F)C4=CC(=O)C=C[C@]4(C)[C@@]3(Cl)[C@@H](O)C[C@]2(C)[C@H]1C(=O)COC(=O)C(C)(C)C | 3.65% | – |
| c1ccc2cc3c4ccccc4c4ccccc4c3cc2c1 | 0.99% [at 78.9 µM] | – |
| C[C@H]1O[C@@H](O[C@H]2CC[C@@]3(C)[C@H](CC[C@@H]4[C@@H]3C[C@@H](O)[C@]3(C)[C@@H](C5=CC(=O)OC5)CC[C@]43O)C2)C[C@H](O)[C@@H]1O[C@H]1C[C@H](O)[C@H](O[C@H]2C[C@H](O)[C@H](O[C@@H]3O[C@H](CO)[C@@H](O)[C@H](O)[C@H]3O)[C@@H](C)O2)[C@@H](C)O1 | – | 0.268 µM (active) |
| O=C(O)C[C@H](O)C[C@H](O)/C=C/c1c(C2CC2)nc2ccccc2c1-c1ccc(F)cc1 | -11.6% | – |
| CCCCCCCCCC[N+](C)(CCCCCCCCCC)CCC[Si](OC)(OC)OC | – | 43.6 µM (active) |
| CCCCCCCCCCCCCC(=O)OCC(COP(=O)([O-])OCC[N+](C)(C)C)OC(=O)CCCCCCCCCCCCC (stereo not given) | 4.68% | – |
| CC(=NCc1ccccc1)c1ccccc1O | -2.08% | – |

| SMILES | activity change, negative = cytotoxicity | Potency |
| --- | --- | --- |
| O=S(=O)(O)CC(S)CS (stereo not given) | -4.59% | – |
| CN(C)CCOc1ccc(/C(=C(/CCCl)c2ccccc2)c2ccccc2)cc1 | – | 16.3 µM (active) |
| C=CC1=C(C(=O)O)N2C(=O)[C@@H](NC(=O)/C(=N\O)c3csc(N)n3)[C@H]2SC1 (stereo in doubt) | – | inactive |
| COC1=C(OC)C(=O)C(C/C=C(\C)CC/C=C(\C)CC/C=C(\C)CC/C=C(\C)CC/C=C(\C)CC/C=C(\C)CC/C=C(\C)CC/C=C(\C)CC/C=C(\C)CCC=C(C)C)=C(C)C1=O | – | inactive |
| O=C1c2ccccc2CN2C(=O)c3ccccc3CN12 | 0.137% | – |
| NCCCC(=O)O | 9.25% | – |
| O=C1c2c(O)cccc2[C@H]([C@@H]2O[C@H](CO)[C@@H](O)[C@H](O)[C@H]2O)c2cc(CO)cc(O)c21 | – | inactive |
| CO[C@H]1C[C@@H]2CC[C@@H](C)[C@@](O)(O2)C(=O)C(=O)N2CCCC[C@H]2C(=O)O[C@H]([C@H](C)C[C@@H]2CC[C@@H](O)[C@H](OC)C2)CC(=O)[C@H](C)C=C(C)[C@@H](O)[C@@H](OC)C(=O)[C@H](C)C[C@H](C)/C=C/C=CC=C1C | -7.96% | – |
| O=C1c2ccccc2-c2n[nH]c3cccc1c23 | 0.0552% | – |
| CC12CCC(C[N+](C)(CCC[N+](C)(C)C)C1)C2(C)C (stereo not given) | 1.05% | – |
| CCc1cn([C@H]2C[C@H](O)[C@@H](CO)O2)c(=O)[nH]c1=O | -1.76% | – |
| CN1C(C(=O)Nc2ccccn2)C(=O)c2sc(Cl)cc2S1(=O)=O (stereo not given) | 10.3% | – |
| N=C(N)n1cccn1 | 4.67% | – |
| NC(=O)CC[C@@H]1NC(=O)[C@H](Cc2ccccc2)NC(=O)[C@H](Cc2ccc(O)cc2)NC(=O)[C@@H](N)CSSC[C@@H](C(=O)N2CCC[C@H]2C(=O)N[C@@H](CCCN=C(N)N)C(=O)NCC(N)=O)NC(=O)[C@H](CC(N)=O)NC1=O | – | inactive |
| CC[C@@H](C(=O)[C@@H](C)[C@@H](O)[C@H](C)CCc1ccc(C)c(O)c1C(=O)O)[C@H]1O[C@](CC)([C@H]2CC[C@](O)(CC)[C@H](C)O2)C[C@@H]1C | – | 6.74 µM (active) |
| C=C1C(=C/C=C2\CCC[C@]3(C)[C@@H]([C@H](C)CCCC(C)C)CC[C@@H]23)C[C@@H](O)C[C@@H]1O | 4.51% | – |
| COc1ccc([C@@H]2CC(=O)c3c(O)cc(O[C@@H]4O[C@H](CO[C@@H]5O[C@@H](C)[C@H](O)[C@@H](O)[C@H]5O)[C@@H](O)[C@H](O)[C@H]4O)cc3O2)cc1O | 4.86% [at 27 µM] | – |
| CC(C)[C@H](NC(=O)[C@H](CC(=O)O)NC(=O)[C@H](CCCCN)NC(=O)[C@@H](N)CCCN=C(N)N)C(=O)N[C@@H](Cc1ccc(O)cc1)C(=O)O (H-RKDVY-OH) | 5.33% | – |
| N=C(N)c1ccc(/C=C/c2ccc(C(=N)N)cc2O)cc1 | 2.41% | – |
| COc1ccc(/C=C/C(=O)O)cc1 | 6.58% | – |
